# Tcruzi prolif: T. cruzi intracellular proliferation inhibitors, primary screen, cell-based, beta-gal Tulahuen parasites, NIH3T3 host, luminescence; 77,000 tested, 5.9% active; T. cruzi beta-gal in NIH3T3, GalScreen luminescence, 90 h; inhibition, % at 8.34 µM;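 active = mean inhibition above about 93%, with at least 55% of replicates each passing it, limit read from the data, passing the limit was not always enough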
# Pf Dd2 growth: P. falciparum Dd2 growth inhibitors, primary screen, SYBR Green fluorescence, single dose replicates; 72 h; active compounds read low; activity change, % at 10 µM; 94,000 tested, 2.3% active; in the data active = activity change below about -80%
# C diff HTS: C. difficile growth inhibitors, primary screen, HTS; Clostridium difficile clinical isolate growth, OD600, 24 h; active compounds read low; growth activity, negative = inhibition, % at 16 µg/mL (by protocol); 86,000 tested, 0.25% active; AID 1259249, 2017;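 active = mean growth activity at or below -80% and every replicate also at or below -80%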;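 also: 0% = DMSO wells and -100% = levofloxacin 16 µg/mL wells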
# The depositor's hits bear a star; ? = inconclusive; nt = not tested or not shown; ! = a repeat was not active. Sampled rows, rich in hits. Any-hit rate of the full collection: about 6.7%.
SMILES,Tcruzi prolif,Pf Dd2 growth,C diff HTS
COC(=O)c1cn(CCCNC(=O)Nc2ccccc2)nn1,nt,nt,-9
C[C@H]1CCCCO[C@@H](CN(C)CC2CCCCC2)[C@@H](C)CN([C@@H](C)CO)C(=O)c2cc(NC(=O)Nc3ccccc3)ccc2O1,90,-83*,4
C[C@@H]1CN([C@H](C)CO)C(=O)c2cccc(NC(=O)c3nc4ccccc4s3)c2O[C@@H]1CN(C)Cc1ccc(C(=O)Nc2ccccc2N)cc1,90,-88*,nt
C[C@@H]1CN([C@@H](C)CO)S(=O)(=O)c2ccc(C#CC3CC3)cc2O[C@@H]1CN(C)C(=O)C1CCC1,66,12,-1
C[C@@H]1CN([C@H](C)CO)C(=O)c2cc(NC(=O)Cc3ccccc3)ccc2O[C@@H]1CN(C)Cc1ccc(C(=O)Nc2ccccc2N)cc1,73,-85*,0
COc1cccc(NC(=O)N2CC[C@@H]3[C@@H](CO)N(C)c4ccc(-c5ccccc5)cc4[C@@H]32)c1,78,-28,8
C[C@H]1CN([C@@H](C)CO)S(=O)(=O)c2ccc(C#CC(C)(C)O)cc2O[C@H]1CN(C)C(=O)C1CC1,-15,29,nt
COc1ccc2c3c(n(C)c2c1)[C@@H](CO)N(C(=O)Nc1ccc(F)cc1)CC31CN(Cc2ccccc2F)C1,nt,-88*,-21
C[C@@H]1CN([C@H](C)CO)C(=O)c2cc(C#CCN(C)C)cnc2O[C@H]1CN(C)C(=O)Cc1cccnc1,-4,67,0
COc1ccccc1-c1ccc([C@H]2[C@H]3CN(C(=O)NC4CCCC4)CCCCN3[C@H]2CO)cc1,69,10,3
C[C@H](CO)N1C[C@H](C)[C@@H](CN(C)C(=O)CCCN(C)C)OCCCC[C@H](C)Oc2ccc(NC(=O)Nc3ccc(C(F)(F)F)cc3)cc2C1=O,17,4,nt
C[C@@H]1CCCCO[C@@H](CN(C)C(=O)Nc2ccc(F)cc2)[C@@H](C)CN([C@@H](C)CO)C(=O)c2cc(NC(=O)Nc3ccc(C(F)(F)F)cc3)ccc2O1,nt,-88*,-10
O=C(c1ccncc1)N1CC2(C1)[C@H](c1ccccc1)[C@H](CO)N2Cc1ccccn1,nt,-9,3
C[C@H](CO)N1C[C@H](C)[C@H](CN(C)C(=O)Nc2ccc(C(F)(F)F)cc2)Oc2ccc(NC(=O)Nc3ccc4c(c3)OCO4)cc2CC1=O,-8,-23,-13
COc1cccc(C(=O)Nc2ccc3c(c2)C(=O)N(C)C[C@H](OC)[C@H](C)CN(C(C)=O)[C@@H](C)CO3)c1,-33,-33,-2
COc1ccc2c3c(n(C)c2c1)[C@H](CO)NCC31CN(Cc2ccc(-c3ccccn3)cc2)C1,nt,-88*,6
C/C=C/c1ccc([C@H]2[C@H](CO)N(c3nc(CC)cs3)[C@H]2CNC(C)C)cc1,90,-81*,3
O=C(c1cccc(F)c1)N1CC(=O)N2[C@H](CO)[C@H](c3ccc(/C=C/c4ccccc4)cc3)[C@@H]2C1,nt,-17,51
CC(C)(C)[S@@](=O)N1Cc2cc(C(=O)NCCN3CCCC3)nc(-c3cccc(-c4ccc(C#N)cc4)c3)c2[C@H]1CCO,33,-77,nt
O=C(C[C@H]1CC[C@@H](NC(=O)C2CCC2)[C@@H](CO)O1)Nc1nccs1,-20,8,2
C[C@@H]1CN([C@@H](C)CO)C(=O)c2cc(NS(=O)(=O)c3cccs3)ccc2O[C@@H](C)CCCCO[C@@H]1CN(C)C(=O)Nc1cccc2ccccc12,85,?,5
Cc1cc(C(=O)Nc2cccc3c2O[C@@H](CN(C)Cc2ccccc2)[C@@H](C)CN([C@H](C)CO)C3=O)n(C)n1,26,10,-2
CO[C@@H]1CN(C)C(=O)c2ccc(NC(=O)c3cccc(Oc4ccccc4)c3)cc2OC[C@H](C)NC[C@H]1C,-27,-40,-5
COc1ccc(-c2ccc3c(c2)[C@H]2[C@H](CCN2C(=O)C2CCCC2)[C@H](CO)N3C)cc1,nt,-85*,-5
C[C@H]1CN([C@@H](C)CO)C(=O)Cc2cc(NC(=O)CCCCCC(=O)Nc3ccccc3N)ccc2O[C@H]1CN(C)Cc1ccc(Oc2ccccc2)cc1,11,-85*,-2
SMILES,Tcruzi prolif,Pf Dd2 growth,C diff HTS
C[C@H]1CN([C@@H](C)CO)C(=O)c2c(c3ccccc3n2C)-c2ccccc2CO[C@@H]1CN(C)Cc1ccc(F)cc1,nt,-83*,26
CCCNC(=O)N1[C@H](CO)[C@H](c2ccc(-c3ccccc3)cc2)[C@@H]1CNC(C)=O,14,-1,2
C[C@H](CO)N1C[C@H](C)[C@@H](CN(C)C(=O)Nc2ccc3c(c2)OCO3)Oc2ccc(NC(=O)Nc3ccc(C(F)(F)F)cc3)cc2CC1=O,nt,-93*,5
N#Cc1ccc(-c2ccc(C3[C@@H]4CN(C(=O)C5CC5)C[C@H]3N4)cc2)cc1 (stereo partly drawn),nt,-88*!,-11
Cn1cnc(S(=O)(=O)N2CCCCN3[C@H](CO)[C@@H](c4ccc(-c5ccc(F)cc5)cc4)[C@H]3C2)c1,-23,40,-4
CCCNC(=O)N1[C@@H]2CN(C(=O)c3cccnc3)c3ccccc3[C@@H]2[C@@H]1CO,33,2,-9
O=C(Cc1ccncc1)NCC[C@@H]1CC[C@@H](NS(=O)(=O)c2ccccc2Cl)[C@H](CO)O1,-2,8,nt
C[C@@H]1CN([C@H](C)CO)C(=O)Cc2cc(NC(=O)Nc3cccc4ccccc34)ccc2O[C@@H]1CN(C)S(=O)(=O)c1ccccc1,30,13,-4
C[C@@H]1CCCCO[C@@H](CN(C)Cc2ccc(Cl)c(Cl)c2)[C@H](C)CN([C@H](C)CO)C(=O)c2cc(NC(=O)C3CCCCC3)ccc2O1,84,-83*,3
COc1ccc(S(=O)(=O)N(C)C[C@@H]2Oc3cc(-c4cccc(F)c4)ccc3S(=O)(=O)N([C@H](C)CO)C[C@H]2C)cc1,nt,-76,7
N#C[C@H]1[C@H](c2ccc(C3=CCCCC3)cc2)[C@@H](CO)N1S(=O)(=O)c1cccc(F)c1,47,2,5

# Source: PubChem BioAssay (Broad Institute)
